Values joined by “and” are separate entries in the source; they are usually repeats but may differ in a detail not shown here. Equal entries are not always repeated. The panel holds about 83,000 compounds, 20% with a hit somewhere; the sample as a whole holds those more often.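 Step 1: grow cells in 96-well plates. Step 2: add test compound at a single concentration. Step 3: incubate 48 h. Step 4: record percent growth.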 Active and inactive are the calls of the source. The calls were made as follows: active = growth percent below 10; inactive = the rest.

The test has as its system MOLT-4 leukemia. As to the kind of experiment: NCI-60 one-dose screen, 48 h (100 = growth as untreated, 0 = no growth, -100 = all killed). The conditions noted are these: 10 µM unless noted.
With `CCCCn1c(=O)c(C(=O)NCc2ccccc2Cl)c(O)c2ccccc21`, the growth is 58.4% (inactive).

`O=C(NCCCN1CC1)Nc1cccc2ccccc12`: the growth was 103% (inactive) and 83.7% (inactive).

For the compound `Oc1cc(N2CC2)c(O)cc1N1CC1`, the growth is 9.13% (active).

Regarding `CC12CCC3C4CCC(=O)C=C4CCC3C1CC1CC(=O)OC12` (configuration not stated), the growth is 95.6% (inactive).

In the case of `CCOP(=O)(OCC)C(=O)N(CC)CC`, the growth is 114% (inactive).

Take `C#Cc1cccc(Nc2nc(Cl)nc3cc(NC(=O)CF)ccc23)c1`: the growth was 80% (inactive).

Take `CC[C@H](C)[C@H](NC(=O)[C@H]1CCCCN1C)C(=O)N(C)[C@H](C(=O)NC12CC(C(=O)N[C@@H](Cc3ccccc3)C[C@H](C)C(=O)OC)(C1)C2)C(C)C`: the growth was 104% (inactive).

With `CN1CCC2(CC1)C(C#N)C(=O)NC(=O)C2C#N` (configuration not stated), the growth was 100% (inactive).

As for `CC12CCC3C(CCC4CC(O)CCC43C)C1CCC2=O` (configuration not stated), the growth is 83.1% (inactive).

Take `C=CC[PH+](c1ccccc1)c1ccccc1.C=CC[PH+](c1ccccc1)c1ccccc1.[Pt+2].[S-]c1nc2ccccc2[nH]1.[S-]c1nc2ccccc2[nH]1`: the growth was 0.306% (active).

Turning to `Cc1cc[c-]cc1.Fc1c[c-]c(-c2ccccn2)c(F)c1.[Pt+2].c1ccc([PH+](c2ccccc2)c2ccccn2)cc1`, the growth is 26% (inactive).

For `C=C[Se]CC(=O)/C=C/c1ccccc1`, the growth is 79.5% (inactive).

As for `CCCCCCCCCCCCCCCCCC1OCC(COC(=O)O[C@@H](C(=O)O[C@H]2C[C@@]3(O)[C@@H](OC(=O)c4ccccc4)[C@@H]4[C@]5(OC(C)=O)CO[C@@H]5C[C@H](O)[C@@]4(C)C(=O)[C@H](OC(C)=O)C(=C2C)C3(C)C)[C@@H](NC(=O)c2ccccc2)c2ccccc2)O1` (some centres not stated), the growth was 43.6% (inactive).

Consider `CC1(C)C=Cc2c(ccc3c2[N+]([O-])=C2C3=C[C@@]34NC(=O)[C@]5(CCCN5C3=O)C[C@@H]4C2(C)C)O1`, for which the growth was 28.7% (inactive).

As to `O=C(O)C1C(C(=O)O)C2(Cl)C(Cl)=C(Cl)C1(Cl)C2(Cl)Cl` (configuration not stated), the growth is 115% (inactive) and 106% (inactive).

As to `CNC(=O)O/N=C(\SC)C(=O)N(C)C`, the growth is 86.5% (inactive).

Turning to `C[C@]12CCc3sc(Nc4ccc(F)cc4F)nc3C1=CC[C@@H]1[C@@H]2CC[C@]2(C)C(=O)CC[C@@H]12`, the growth is 3.63% (active).

As to `N#CC(C#N)=C(C#N)C#N`, the growth was 102% (inactive).

Take `N#CCC(=O)c1ccccc1`: the growth is 95.2% (inactive).

With `O=C(O)c1ccc(=O)[nH]c1`, the growth is 119% (inactive) and 99.2% (inactive).

`CC[C@H](C)[C@H](NC(=O)CN(C)C)C(=O)N(C)[C@H](C[C@@H](OC(C)=O)c1nc(C(=O)NC23C4C5C2C2C3C4C52C(=O)OC)cs1)C(C)C` (some centres not stated): the growth is 11% (inactive).

Regarding `CNC(=O)Oc1ccc(Cl)cc1SSc1cc(Cl)ccc1OC(=O)NC`, the growth is 52.9% (inactive).

As to `CC(=O)OC1CC2(O)C(CCC3(C)C(c4ccc(=O)oc4)CCC32O)C2(C)CCC(OC3OC(CO)C(O)C(O)C3O)C=C12` (configuration not stated), the growth was -19.6% (active).

With `Oc1ccc(O)c(Cl)c1`, the growth is 65.6% (inactive) and 105% (inactive).

With `CC(=O)Nc1nc2c(s1)C1=CC[C@H]3[C@@H]4CC[C@H](OC(C)=O)[C@@]4(C)CC[C@@H]3[C@@]1(C)CC2`, the growth was 82.9% (inactive).

As for `O=C(O)C(F)F`, the growth was 102% (inactive).

As for `CC[C@H](C)[C@H](NC(=O)C12CC(NC)(C1)C2)C(=O)N(C)[C@H](C[C@@H](OC(C)=O)c1nc(C(=O)N[C@@H](Cc2ccccc2)C[C@H](C)C(=O)OC)cs1)C(C)C`, the growth was 8.66% (active).

As for `NC(=O)Oc1cc(OC(N)=O)cc(N(CCCl)CCCl)c1`, the growth was 13.1% (inactive).

For `CC[PH+](CC)CC.O=COC1OC([S-])C(OC=O)C(OC=O)C1OC=O.[Au+]` (configuration not stated), the growth is -29.1% (active).

For `CCOC(=O)c1ccccc1C(=O)OCC`, the growth was 101% (inactive).

On to `C[C@@H]1C/C=C\C(=O)O[C@H](/C=C/C#C/C=C/C(C)(C)[C@@H](O)c2cccc(O)c2Br)[C@@H](C)/C=C/[C@H](C)C[C@H](OC(N)=O)C1`, for which the growth was 19.7% (inactive).

`Cc1c(C)c(N)c(C)c(C)c1N`: the growth was 84.1% (inactive).

Take `Nc1ccc(P(=O)(O)O)cc1`: the growth was 110% (inactive) and 112% (inactive).

With `OCCN=Cc1c[nH]c2ccccc12`, the growth is 101% (inactive).

For the compound `S=P(SP(=S)(c1ccccc1)c1ccccc1)(c1ccccc1)c1ccccc1`, the growth is 98.3% (inactive).

For `CN1CCc2cc3c(cc2C1O)OCO3` (configuration not stated), the growth is 111% (inactive).

With `Cc1cc(NC(=O)NCCCOc2ccc(N3C(N)=NC(N)=NC3(C)C)cc2Cl)ccc1S(=O)(=O)F`, the growth is 37.5% (inactive).
